Source: the antibiotic and cytotoxicity screens of Wong et al. (2023)
The whole screen tested about 39,000 compounds, of which about 1,500 (3.8%) were called active. The list comes from a sample in which actives are over-represented; it also holds similar structures and randomly drawn compounds.

test system: HSkMC (human skeletal muscle cells); assay: cytotoxicity call (relative viability < 0.9); conditions: 10 µM

Row | Compound | cytotoxicity call
1 | C[C@H](CO)N1C[C@H](C)[C@H](CN(C)Cc2ccc(-c3ccccc3)cc2)Oc2ccc(NS(=O)(=O)c3ccc(Cl)cc3)cc2CC1=O | inactive
2 | CCCCCS(=O)(=O)CCCCCCCCCCn1c(-c2ccc(O)cc2)c(C)c2cc(O)ccc21 | active
3 | C[C@@H]1CC=CC[C@@H](c2cccc(Cl)c2)NC(=O)[C@@H](Cc2ccccc2)N(C)C(=O)c2ccccc2O1 | inactive
4 | C=CCC1C=C(C)CC(C)CC(OC)C2OC(O)(C(=O)C(=O)N3CCCCC3C(=O)OC(C(C)=CC3CCC(O)C(OC)C3)C(C)C(O)CC1=O)C(C)CC2OC (stereo not drawn) | inactive
5 | C[C@@H]1CN([C@H](C)CO)C(=O)Cc2cc(NC(=O)CCCCCC(=O)Nc3ccccc3N)ccc2O[C@H]1CN(C)CC1CCCCC1 | inactive
6 | C=CCN(C(=O)[C@H]1N(CCOCCO)C(=O)[C@H]2[C@H](C(=O)O)[C@@H]3C=C[C@@]21O3)c1ccc(OC)cc1 | inactive
7 | C[C@@H]1CCCCO[C@@H](CN(C)Cc2ccc(C(F)(F)F)cc2)[C@H](C)CN([C@H](C)CO)C(=O)c2cc(NC(=O)Nc3ccc(C(F)(F)F)cc3)ccc2O1 | inactive
8 | COc1ccc(S(=O)(=O)N(C)C[C@@H]2Oc3ncc(C#CC(C)(C)O)cc3C(=O)N([C@H](C)CO)C[C@@H]2C)cc1 | inactive
9 | C[C@H]1CN([C@@H](C)CO)C(=O)c2cccc(NC(=O)c3ccncc3)c2O[C@H]1CN(C)C(=O)Nc1ccc2c(c1)OCO2 | inactive
10 | COc1cc2c(NC3CCN(C(C)C)CC3)nc(N3CCC(F)(F)CC3)nc2cc1OCCCN1CCCC1 | active
11 | O=C(C[C@H]1CC[C@@H](NC(=O)Cc2ccccn2)[C@H](CO)O1)NCCCN1CCOCC1 | inactive
12 | O=C(C[C@H]1CC[C@@H](NC(=O)Cc2ccccn2)[C@H](CO)O1)NCCc1ccncc1 | inactive
13 | Cn1c2c(c(=S)[nH]c1=O)CCC2 | inactive
14 | CNC1CCC(c2ccc(Cl)c(Cl)c2)c2ccccc21.Cl (stereo not drawn) | active
15 | CN1C(=O)c2cc(NS(=O)(=O)c3cccc(F)c3)ccc2OC[C@H]2O[C@H](CC(=O)NCCN3CCCCC3)CC[C@@H]21 | inactive
16 | COc1ccc(-c2cnc3c(c2)C(=O)N([C@@H](C)CO)C[C@@H](C)[C@@H](CN(C)C(=O)C2CCOCC2)O3)cc1 | inactive
17 | COc1ccc(S(=O)(=O)N(C)C[C@@H]2OCCCC[C@H](C)Oc3ccc(NS(=O)(=O)c4cn(C)cn4)cc3C(=O)N([C@H](C)CO)C[C@@H]2C)cc1 | inactive
18 | C[C@@H]1CCCCO[C@H](CN(C)Cc2ccc(C(F)(F)F)cc2)[C@H](C)CN([C@H](C)CO)C(=O)c2cc(NC(=O)Nc3ccccc3)ccc2O1 | active
19 | C=CC(=O)N[C@H]1CCCN(CC)C1 | inactive
20 | Cc1cc(C)nc(NS(=O)(=O)c2ccc(NC(=O)c3cccn(OCc4ccc(F)cc4)c3=O)cc2)n1 | inactive
21 | COc1ccc2[nH]cc(CCNC(C)=O)c2c1 | inactive
22 | Cc1ccc(S(=O)(=O)Nc2ccc3c(c2)C(=O)N([C@@H](C)CO)C[C@@H](C)[C@@H](CN(C)C(=O)NC2CCCCC2)OCCCC[C@H](C)O3)cc1 | inactive

Row | Compound | cytotoxicity call
23 | O=C(NCCN1CCOCC1)[C@@H]1c2ccccc2C(=O)N(Cc2cc(C(F)(F)F)cc(C(F)(F)F)c2)[C@H]1c1ccc(CO)cc1 | inactive
24 | CN(C)CCO[C@@H]1CC[C@@H]2[C@H]1OCCN2S(C)(=O)=O | inactive
25 | C=CCC[C@H](Cc1ccc(F)cc1)C(=O)OC[C@H](Cc1c[nH]c2ccccc12)NC(=O)[C@H](CC=C)CC(=O)N[C@@H](CO)Cc1ccccc1 | inactive
26 | C[C@H]1CCCCO[C@@H](CN(C)Cc2ccc(C(F)(F)F)cc2)[C@@H](C)CN([C@@H](C)CO)C(=O)c2cc(NS(=O)(=O)c3ccc(F)cc3)ccc2O1 | inactive
27 | Cc1noc(C)c1S(=O)(=O)N(C)C[C@@H]1Oc2ccc(NC(=O)Nc3ccccc3)cc2CC(=O)N([C@@H](C)CO)C[C@@H]1C | inactive
28 | C[C@H]1CN([C@@H](C)CO)C(=O)Cc2cc(NC(=O)Nc3ccc(C(F)(F)F)cc3)ccc2O[C@H]1CN(C)Cc1ccc(Oc2ccccc2)cc1 | active
29 | C[C@@H]1CN([C@H](C)CO)S(=O)(=O)c2ccc(Br)cc2O[C@@H]1CN(C)S(=O)(=O)c1ccc(F)cc1 | inactive
30 | C[C@@H]1CN([C@@H](C)CO)C(=O)Cc2cc(NS(=O)(=O)c3ccccc3)ccc2O[C@@H]1CN(C)CC1CC1 | inactive
31 | COc1ccc(NC(=O)Nc2ccc3c(c2)C(=O)N([C@H](C)CO)C[C@H](C)[C@@H](CN(C)Cc2ccc(C(F)(F)F)cc2)O3)cc1 | inactive
32 | OC[C@@H]1CC[C@@H]2O[C@H](CCc3ccc(C#Cc4ccccc4)cc3)[C@H](n3cc(-c4ccccc4)nn3)C[C@@H]2O1 | active
33 | O=C(O)[C@]1(O)C[C@@H](O)[C@@H](O)[C@H](O)C1 | inactive
34 | C[C@@H]1CN([C@H](C)CO)C(=O)c2cccc(NC(=O)c3ccc(-c4nccs4)cc3)c2O[C@@H]1CN(C)Cc1ccc2c(c1)OCO2 | inactive
35 | Cc1ccc(S(=O)(=O)N(C)C[C@@H]2OCCCC[C@@H](C)Oc3ccc(NC(=O)Nc4ccc(F)cc4)cc3C(=O)N([C@@H](C)CO)C[C@H]2C)cc1 | inactive
36 | C[C@@H]1CCCCO[C@H](CN(C)CC2CCCCC2)[C@H](C)CN([C@@H](C)CO)C(=O)c2cc(NC(=O)Nc3ccc(C(F)(F)F)cc3)ccc2O1 | active
37 | C[C@@H]1CCCCO[C@H](CN(C)S(=O)(=O)c2ccccc2)[C@H](C)CN([C@@H](C)CO)C(=O)c2cc(NS(=O)(=O)c3ccc(Cl)cc3)ccc2O1 | inactive
38 | C[C@@H]1CN([C@@H](C)CO)C(=O)c2cc(NC(=O)c3ccncc3)ccc2O[C@@H](C)CCCCO[C@H]1CN(C)C(=O)Nc1ccc2c(c1)OCO2 | inactive
39 | C[C@@H]1CN([C@H](C)CO)C(=O)c2cc(NC(=O)Nc3ccc(C(F)(F)F)cc3)ccc2O[C@@H](C)CCCCO[C@H]1CN(C)C(=O)Nc1ccc(F)cc1 | inactive
40 | N[C@@H](C(=O)N[C@@H]1C(=O)N2C(C(=O)O)=C(Cl)CS[C@H]12)c1ccccc1 | inactive
41 | C[C@@H]1CN([C@@H](C)CO)C(=O)c2cc(NS(=O)(=O)c3ccc(Cl)cc3)ccc2O[C@@H](C)CCCCO[C@@H]1CN(C)C(=O)Nc1ccc(C(F)(F)F)cc1 | inactive
42 | O=C(C[C@H]1CC[C@H](NS(=O)(=O)c2ccc(F)cc2)[C@H](CO)O1)N1CCC(Cc2ccccc2)CC1 | inactive
43 | C[C@@H]1CCCCO[C@@H](CN(C)Cc2ccc3c(c2)OCO3)[C@@H](C)CN([C@H](C)CO)C(=O)c2cc(NS(=O)(=O)c3ccccc3)ccc2O1 | inactive
